Screening results deposited in PubChem BioAssay by several laboratories.
A selection: hits, their analogues and other compounds. The true share with any hit is near 4%.
GDH-TPI inh = GDH-TPI coupled enzyme inhibition counter-screen. GDH-TPI coupled enzyme counterscreen, NADH absorbance. inhibition, % at 4.8 µM. 1.2% of 360,000 active; in the data active = inhibition above about 30%;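 note: 0% = DMSO wells and 100% = wells lacking the enzyme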
Rv3671c inh = Rv3671c (M. tuberculosis) protease inhibition | P9WHR9 | inhibition, % at 5.96 µM | 0.048% of 320,000 active | AID 2606; in the data active = inhibition above about 38%;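 note: extracellular domain of Rv3671c used as enzyme; 0% = enzyme with DMSO and 100% = no enzyme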
UGM FP inh = Mtb UDP-galactopyranose mutase inhibition | purified UGM, fluorescence polarization probe displacement | P9WIQ1 | 0.06% of 320,000 active | inhibition, % at 10 µM; in the data active = inhibition above about 10%, passing the limit was not always enough
Target sequence (P9WIQ1 whole entry, looked up): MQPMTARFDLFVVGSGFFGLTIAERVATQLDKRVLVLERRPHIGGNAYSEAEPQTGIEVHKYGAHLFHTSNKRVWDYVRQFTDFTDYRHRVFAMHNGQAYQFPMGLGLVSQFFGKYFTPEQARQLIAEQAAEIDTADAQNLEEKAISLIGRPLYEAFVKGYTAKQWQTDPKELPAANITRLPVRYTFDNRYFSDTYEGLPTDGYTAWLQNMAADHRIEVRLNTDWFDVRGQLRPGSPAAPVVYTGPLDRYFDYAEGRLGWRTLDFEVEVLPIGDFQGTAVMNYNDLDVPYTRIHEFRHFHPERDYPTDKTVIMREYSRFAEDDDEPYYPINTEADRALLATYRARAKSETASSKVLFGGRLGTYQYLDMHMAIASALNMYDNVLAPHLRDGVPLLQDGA
Mtb FBA inh = inhibitors of M. tuberculosis fructose-bisphosphate aldolase | 2.3% of 360,000 active | AID 588726 | inhibition, % at 1 µM | purified M. tuberculosis FBA, fluorescence read-out; in the data active = inhibition above about 27%;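 note: 0% = vehicle and 100% = reference inhibitor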
RecA splice inh = blocks M. tuberculosis RecA intein splicing; P9WHJ3; cell-free RecA intein splicing, fluorescence; inhibition, % (no concentration beside the values); 0.75% of 290,000 active; AID 2221; in the data active = inhibition above about 30%;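 note: 0% = vehicle wells and 100% = reference inhibitor control wells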
Mtb bLac sens = beta-lactam sensitization of Mtb H37Rv | M. tuberculosis H37Rv growth with meropenem, percent inhibition | inhibition, % at 25 µM | 0.27% of 330,000 active | AID 434955; call rule not given here;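 note: growth measured after seven days incubation then overnight dye step; 0% = bacteria only wells and 100% = bacteria with antibiotic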
An asterisk follows results filed as active; x = no result shown; + = active, no number.

SMILES	GDH-TPI inh	Rv3671c inh	UGM FP inh	Mtb FBA inh	RecA splice inh	Mtb bLac sens
Cc1ccc(S(=O)(=O)N2[C@@H](c3cccc(Cl)c3)C(C(=O)O)=CC[C@H]2c2cccs2)cc1	-2.5	-5.0	-0.9	-1.7	x	-0.4
Cc1cc(NC(=O)CCS(=O)(=O)c2nc(-c3ccccc3)cc(C(F)(F)F)n2)no1	1.9	0.3	1.4	-3.0	x	85.4
Cc1ccc(C(=O)N/N=C/C=C/c2ccccc2)o1	52.0*	0.2	-1.2	6.0	1.2	2.1
CC(C)OC(=O)C1C2C=CC3(CN(Cc4cccs4)C(=O)C13)O2 (centres undefined)	-4.3	0.6	0.6	122.7*	0.1	-8.0
COc1ccc(C2CC(=O)C3=C(C2)Nc2ccccc2N(C(C)=O)C3c2ccco2)cc1 (centres undefined)	47.0*	1.0	-1.0	2.7	-0.2	-11.3
Cc1cccn2c(=O)c3cc(C(=O)NCC4CCCO4)c(=N)n(C4CCCCC4)c3nc12 (centres undefined)	6.7	-7.3	4.9	+	x	7.0
Cn1ccc(/C=N/N=C2/NC(=O)CS2)n1	46.2*	2.5	6.7	-1.4	-0.4	30.8
CC(C)OC(=O)c1cc(C(=O)c2cc(F)ccc2O)coc1=N	36.4*	-10.4	1.1	5.1	-11.2	51.7
COC(=O)c1ccccc1-c1ccc(/C=N/NC(N)=O)o1	31.7*	4.2	0.0	0.9	-3.0	5.5
CSc1nc2ccccc2n1C(=O)Oc1ccccc1	-20.3	2.2	-3.6	-2.6	4.6	3.7
Cc1cc(C(=O)OCC(=O)Nc2ccccc2F)c(C)n1C1CC1	9.0	x	x	5.3	x	x
COc1ccc(S(=O)(=O)Nc2ccc3c(c2)C(=O)N([C@H](C)CO)C[C@H](C)[C@@H](CN(C)S(=O)(=O)c2cccs2)O3)cc1	2.2	9.3	-0.9	-0.8	x	0.8
O=C(N/N=C\c1ccc(Cl)s1)c1ccc(Cn2cccn2)o1	37.4*	-9.6	-3.7	-1.4	-2.4	-5.1
COc1cc(C)ccc1OCCOc1ccccc1Cl	-5.3	-3.2	-0.3	117.6*	0.8	61.8
c1ccc2c(c1)ncc1cccn12	16.7	1.5	0.3	+	0.1	-0.2
Cc1cccc(C(=O)N/N=C/c2ccc3c(c2)OCO3)n1	32.9*	4.8	0.3	-3.2	-2.4	8.1
COc1ccccc1C1CC(c2ccco2)=NN1c1ccccc1 (centres undefined)	12.5	3.5	-0.1	148.2*	-1.2	8.2
CC(C)OCCCn1c(=NC(=O)c2cccs2)c(C#N)cc2c(=O)n3ccccc3nc21	3.9	3.1	9.5	+	-62.6	-12.4
Cc1[nH]n2c(=O)cc(-c3ccc([N+](=O)[O-])cc3)nc2c1-c1ccccc1	18.9	-1.2	0.9	-3.1	-2.3	98.2
CCOC(=O)c1ccc(-c2ccc(/C=N/NC(=O)CN(c3ccccc3Br)S(C)(=O)=O)o2)cc1	32.5*	0.6	-1.3	5.6	-2.4	5.0
CN(C)c1ccc(/C=N/NC(=O)c2cnc3ccccc3c2)cc1	32.4*	8.7	3.1	-1.9	11.5	3.6
O=C(NCc1cccc(F)c1)c1ccc(N2C(=O)Cn3c(cc4sccc43)C2=O)cc1	21.1	-10.4	0.7	1.5	-4.8	-5.8
CC1=NC(C)(C)CC2CCC(O)C12 (centres undefined)	0.9	x	x	-0.8	x	x
CCN(c1ccccc1)S(=O)(=O)c1cc(C(=O)OCC(=O)c2c(N)n(C)c(=O)n(C)c2=O)ccc1C	3.8	x	x	-1.7	x	x
O=C(N/N=C/c1ccc2c(c1)OCCO2)c1ccncc1	3.1	8.2	-0.8	-1.1	-1.6	98.7
SMILES	GDH-TPI inh	Rv3671c inh	UGM FP inh	Mtb FBA inh	RecA splice inh	Mtb bLac sens
COCCNc1oc(-c2ccc(C)cc2)nc1C#N	22.9	0.1	0.5	199.6*	-0.5	2.1
COC(=O)CSc1nc(N)c2c3c(sc2n1)C(c1ccccc1)SC(c1ccccc1)C3 (centres undefined)	10.0	-14.3	-1.4	0.2	35.8*	77.8
CSc1cnc2c(=O)n(C)c(=O)[nH]c2n1	22.6	18.5	1.0	129.7*	-12.0	2.1
CCCCCn1c(=NC(C)=O)c(C#N)cc2c(=O)n3ccccc3nc21	12.7	8.2	-1.3	133.1*	-315.2	6.8
CCOc1ccc(Nc2nc3ccccc3n3cnnc23)cc1	32.5*	-0.2	x	-1.3	3.0	-4.2
Nc1ccc(-c2nc3c(ccc4ccccc43)[nH]2)cc1	42.1*	2.5	-1.4	+	0.6	-9.5
Cc1c(C)c2c(OCC(=O)N[C@@H](C)C(=O)O)cc3c(c2oc1=O)CCC(C)(C)O3	5.7	-6.8	-1.6	+	-1.0	-7.4
COc1ccc(-c2nnc(-c3ccc(F)cc3)o2)cc1	6.7	-0.6	2.2	16.8	0.6	3.7
COc1ccc(N(C(=O)c2ccncc2)S(=O)(=O)c2ccc3c4c(cccc24)C(=O)N3C)cc1	17.6	-7.1	1.7	0.1	-27.3	-6.3
O=C1CCCC/C1=C/Nc1ccc(S(=O)(=O)Nc2ncccn2)cc1	19.8	-13.1	1.2	1.4	-1.5	46.7
COc1cc(/C=C/c2nc3ccccc3c(=O)n2-c2cccc(O)c2)ccc1O	46.9*	2.4	-1.5	-4.2	-4.2	42.8
CCCCCCCCn1c(=O)c(C(=O)OC)c(N)c2ccccc21	-10.9	-0.5	0.5	2.4	-1.5	0.6
COc1ccc(CNC(=O)COc2cc3c(c4oc(=O)cc(C)c24)CCC(C)(C)O3)c(OC)c1	12.5	x	x	34.5*	x	x
Cc1cc(C)n2nc(N)c(N=Nc3cccc(Cl)c3)c2n1	3.1	-0.8	-2.4	-7.6	5.1	88.4
COc1ccc(C(=O)Nc2cc(Cl)ccc2N2CCOCC2)cc1S(=O)(=O)N1CCOCC1	7.3	x	x	-2.4	x	x
COc1ccc2oc(C(=O)OCC(=O)Nc3ccc(OC)c(S(N)(=O)=O)c3)c(C)c2c1	6.9	-11.0	-2.8	26.7	-2.3	-0.7
O=C(N/N=C\c1ccoc1)c1ccco1	-4.6	6.4	1.7	4.8	0.9	0.1
Clc1ccc(SCc2nc3ccccc3[nH]2)cc1	-5.6	-6.7	-1.7	2.1	3.6	-3.5
O=c1oc2c(CN3CCCCC3)c(O)ccc2cc1-c1nc2ccccc2[nH]1	-3.7	x	x	2.1	x	x
CSc1nc(C)cc(OCC(=O)N2CCOCC2)n1	-7.7	-0.8	-0.6	1.6	x	3.6
O=C(COc1ccccc1/C=C1\SC(=O)NC1=O)Nc1ccccc1	16.7	-4.8	4.6	0.4	7.7	-6.1
C=CCNc1oc(-c2ccc(-c3ccccc3)cc2)nc1C#N	2.4	4.6	x	1.1	x	98.8
O=c1[nH]cccc1-c1nc2ccccc2[nH]1	42.4*	0.5	-1.3	+	-1.0	7.7
CN(C(=O)c1cc2c(=O)n3ccccc3nc2n1C)C1CCCCC1	18.6	-7.3	1.0	+	-349.1	-1.8
CCN(CC)c1ccc(C=Nc2ccc(N(C)C)cc2)c(O)c1	54.0*	-24.0	-0.4	-3.0	-2.9	-5.2
